Source: PubChem BioAssay
Values joined by “and” are separate entries in the source; they are usually repeats but may differ in a detail not shown here. Equal values may be shown once. More than one record can exist for a structure, and the calls need not agree. Active and inactive are the calls of the source.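 How the source made its calls, unless noted: active means thallium flux through the channel raised or lowered by more than 3 SD from vehicle-only wells, actives on both sides; inactive means the rest.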

How the values were obtained:
[1] = stimulators of nuclear beta-catenin in C2C12, primary screen, imaging, WNT3A-conditioned medium, mouse C2C12, NPC library (AID 1117326; in the data active means nuclear beta-catenin stimulation mostly above about 4.2%, no sharp cut-off; inactive means mostly below about 10%); conditions: stronger effect = higher value
[2] = stimulators of insulin release from INS-1E, primary screen, cell-based, 5 mM glucose, NPC library (AID 1117329;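 active means compound raises insulin release from rat beta cells at 5 mM glucose, no numeric limit stated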); conditions: rat INS-1E insulin secretion, at 10 µM, stronger effect = higher value
[3] = growth inhibition of GSK3B-pretreated HCT116 cells – cell-based, CellTiter-Glo, 0.2 to 20 µM (AID 1117336;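 active means compounds lowering colon cancer cell viability after pretreatment blocking the GSK3B kinase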); conditions: HCT116 viability after GSK3B inhibitor, at 20 µM, stronger effect = higher value
[4] = inhibition of endothelial tube formation, primary screen, imaging, VEGF stimulated, CD31 staining, tube area, NPC library (AID 1117340;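 active means compound that reduces growth-factor-driven endothelial tube area in a mixed cell culture, no cutoff stated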); conditions: VEGF-stimulated ADSC/ECFC co-culture, at 10 µM, stronger effect = higher value
[5] = glucagon-like peptide 1 release enhancers, primary assay, NCI-H716 cell line, NPC library (AID 1117341;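 active means compound raises GLP1 secretion from the human gut endocrine cells, with no numeric limit stated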); conditions: NCI-H716 cells, at 10 µM, stronger effect = higher value
[6] = HCT116 colon cancer cell growth inhibition, primary screen, CellTiter-Glo luminescence, NPC library (AID 1117342;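 active means compounds that lower survival of HCT116 colon cancer cells in the luminescence readout, no numeric limit stated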); conditions: at 20 µM (top of the series)
[7] = CellTiter-Glo luminescent readout of SW480 viability loss, NPC library primary (AID 1117343;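 active means compounds that lower viability of the colon cancer cells in the luminescence readout, with no numeric limit stated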); conditions: CellTiter-Glo luminescence; at 20 µM (top of the series)
[8] = decreased DLD-1 cellular survival, CellTiter-Glo luminescent readout, NPC compound collection, primary HTS (AID 1117346;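 active means compounds that lower survival of DLD-1 colon cancer cells in the luminescence readout, no cutoff given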); conditions: DLD-1 viability, CellTiter-Glo luminescence; at 20 µM (top of the series)
[9] = target: 6-phosphogluconate dehydrogenase, decarboxylating (Homo sapiens) (UniProt P52209); experiment: 6PGD enzyme inhibitors, primary screen, biochemical, human, recombinant enzyme, NADPH absorbance (AID 1159550;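 active means at least 20% inhibition of 6-phosphogluconate dehydrogenase activity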); conditions: recombinant 6PGD, NADPH absorbance 341 nm; at 10 µM; stronger effect = higher value
[10] = modulation of C. elegans fzo-1 (AID 1259413; call rule not given here;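 further: fzo-1 mutant C. elegans worms in liquid wells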); conditions: C. elegans fzo-1 modulator screen, mean read-out; stronger effect = higher value
[11] = differential killing of epithelial or mesenchymal cells, primary screen, imaging, PC-3E GFP, TEM4-18 mCherry, co-culture (AID 1345086;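 active means compounds killing one labelled cell type while sparing the other, by normalised counts and ratio limits, not self-fluorescent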;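 on all read-outs here: cells exposed to compound for 72 h before imaging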;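 on red/green cell ratio (normalised): normalised mesenchymal count divided by normalised epithelial count so high means epithelial killing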); conditions: imaging cell counts, at 1 µM; for red/green cell ratio (normalised): actives lie on both sides, counts scaled to control wells, 1 = unselective
[12] = survival rescue of mitochondrial mutant cells in low glucose, primary screen, MELAS cybrids, Rieske KO mouse fibroblasts, CellTiter-Glo (AID 1508586;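 active means mean z-score across replicates of 1.96 or higher in either the MELAS or the Rieske mutant cell line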;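 further: z relative to plate mean and SD of compound and empty wells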)
[13] = target: NAD(+) hydrolase SARM1 (Homo sapiens) (UniProt Q6SZW1); experiment: SARM1 TIR NADase inhibitors, cell lysate, NAD-Glo luminescence (AID 1508614;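 active means compound whose remaining NAD level is above about 45 nM, limit read from the data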); conditions: SAM-TIR HEK293T lysate NADase, at 1 µM, stronger effect = higher value
[14] = target: Mitogen-activated protein kinase 7 (Homo sapiens) (UniProt Q13164); experiment: ERK5 transactivation activators in reporter cells, primary screen, cell-based, HTS (AID 1508626;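 active means luciferase signal above three times the same-plate solvent-only control wells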;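 further: luciferase driven by Gal4-ERK5 fusion binding five Gal4 sites before minimal TATA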); conditions: HeLa Gal4-ERK5 transactivation, 18 h, at 5 µM, stronger effect = higher value
[15] = tested on: F380Y; experiment: modulators of BK channel variants, profiling panel, selectivity assay, cell-based, U2OS BacMam, thallium flux, beta subunits (AID 1259406); conditions: at 30 µM;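 further: initial slope of Thallos dye fluorescence rise after thallium is added; log ratio against the mean of 0.3% DMSO vehicle wells on the same plate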
[16] = tested on: F380Y/beta1; experiment: as above; conditions: at 30 µM
[17] = tested on: F380Y/beta2Delta; experiment: as above; conditions: at 30 µM
[18] = measured here: epithelial PC-3E GFP cell survival
[19] = measured here: mesenchymal TEM4-18 mCherry cell survival
[20] = MELAS cybrid survival, CellTiter-Glo 48 h, stronger effect = higher value
[21] = Rieske KO mouse fibroblast survival, CellTiter-Glo 72 h

Sequence of NAD(+) hydrolase SARM1 (Homo sapiens) (Q6SZW1 whole entry, looked up, the tested form may be a part): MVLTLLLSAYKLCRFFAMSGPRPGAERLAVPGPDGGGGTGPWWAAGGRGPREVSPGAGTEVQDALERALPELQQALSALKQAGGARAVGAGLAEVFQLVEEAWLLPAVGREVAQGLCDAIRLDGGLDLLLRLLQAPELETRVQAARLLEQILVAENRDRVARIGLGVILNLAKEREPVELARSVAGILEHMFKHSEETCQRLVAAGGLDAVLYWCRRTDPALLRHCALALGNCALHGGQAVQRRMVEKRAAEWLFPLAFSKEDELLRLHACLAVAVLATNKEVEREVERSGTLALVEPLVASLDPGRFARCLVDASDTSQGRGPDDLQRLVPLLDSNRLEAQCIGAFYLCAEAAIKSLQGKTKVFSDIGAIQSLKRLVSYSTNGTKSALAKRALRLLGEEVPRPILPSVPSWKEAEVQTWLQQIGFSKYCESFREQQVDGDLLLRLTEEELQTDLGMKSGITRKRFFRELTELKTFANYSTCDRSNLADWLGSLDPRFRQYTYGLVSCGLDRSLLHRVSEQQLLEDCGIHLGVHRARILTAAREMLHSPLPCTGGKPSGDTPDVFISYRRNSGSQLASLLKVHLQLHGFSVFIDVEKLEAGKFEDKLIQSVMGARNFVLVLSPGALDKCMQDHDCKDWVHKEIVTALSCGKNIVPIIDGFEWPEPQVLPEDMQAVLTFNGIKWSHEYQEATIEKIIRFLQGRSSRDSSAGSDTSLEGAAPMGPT
Sequence of Mitogen-activated protein kinase 7 (Homo sapiens) (Q13164 whole entry, looked up, the tested form may be a part): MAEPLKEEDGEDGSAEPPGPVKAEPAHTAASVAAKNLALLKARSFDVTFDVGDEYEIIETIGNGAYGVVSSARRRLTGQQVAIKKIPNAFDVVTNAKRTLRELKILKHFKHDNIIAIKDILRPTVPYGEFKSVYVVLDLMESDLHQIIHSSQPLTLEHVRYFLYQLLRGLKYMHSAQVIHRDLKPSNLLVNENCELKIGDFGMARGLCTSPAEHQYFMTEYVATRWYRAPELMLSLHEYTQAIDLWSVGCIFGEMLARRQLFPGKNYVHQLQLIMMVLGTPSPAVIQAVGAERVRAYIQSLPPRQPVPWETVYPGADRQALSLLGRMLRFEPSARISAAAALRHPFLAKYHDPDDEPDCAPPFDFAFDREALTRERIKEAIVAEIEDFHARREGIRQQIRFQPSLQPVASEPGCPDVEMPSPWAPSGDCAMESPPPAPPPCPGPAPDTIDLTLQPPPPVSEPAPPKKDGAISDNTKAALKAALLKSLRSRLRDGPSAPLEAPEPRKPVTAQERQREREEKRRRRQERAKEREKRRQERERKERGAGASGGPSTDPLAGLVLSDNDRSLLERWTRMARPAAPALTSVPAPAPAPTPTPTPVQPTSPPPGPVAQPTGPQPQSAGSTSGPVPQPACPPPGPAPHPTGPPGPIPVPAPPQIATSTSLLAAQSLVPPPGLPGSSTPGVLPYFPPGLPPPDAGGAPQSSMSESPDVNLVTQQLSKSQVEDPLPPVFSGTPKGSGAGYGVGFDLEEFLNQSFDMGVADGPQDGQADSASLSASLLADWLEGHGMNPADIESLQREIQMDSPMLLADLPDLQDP
Sequence of 6-phosphogluconate dehydrogenase, decarboxylating (Homo sapiens) (P52209 whole entry, looked up): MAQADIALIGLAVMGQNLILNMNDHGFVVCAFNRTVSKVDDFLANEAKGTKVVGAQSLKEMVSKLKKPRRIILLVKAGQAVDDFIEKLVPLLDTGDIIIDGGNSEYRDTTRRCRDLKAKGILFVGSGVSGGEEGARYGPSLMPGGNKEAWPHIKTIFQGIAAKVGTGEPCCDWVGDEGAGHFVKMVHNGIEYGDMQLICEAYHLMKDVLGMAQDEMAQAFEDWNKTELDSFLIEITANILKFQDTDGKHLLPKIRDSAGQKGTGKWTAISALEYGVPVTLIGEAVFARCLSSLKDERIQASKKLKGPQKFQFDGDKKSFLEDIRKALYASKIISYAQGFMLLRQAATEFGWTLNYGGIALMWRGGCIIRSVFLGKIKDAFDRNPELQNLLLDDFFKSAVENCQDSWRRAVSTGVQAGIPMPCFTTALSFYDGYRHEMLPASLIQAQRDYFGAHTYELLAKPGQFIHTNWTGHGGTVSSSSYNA

CCCCNc1cc(C(=O)O)cc(S(N)(=O)=O)c1Oc1ccccc1
-0.392 and -0.0528 and -1.25: z-score [12, 21]
1.1: normalised cell number [11, 18]
1.05: normalised cell number [11, 19]
-0.1%: nuclear beta-catenin stimulation ([1]; stimulation, at 2 µM)
inactive: nuclear beta-catenin stimulation ([1]; at 10 µM) 0.1% | insulin secretion stimulation [2] -0.7% | viability decrease [3] -57% | tube area decrease [4] 3.7% | GLP1 secretion stimulation [5] -2.2% | inhibition of viability [6] 2.63% | viability decrease (inhibition) [7] 2.4% | viability decrease (inhibition) [8] -4.2% | inhibition [9] 0% | mean signal [10] 228 | red/green cell ratio (normalised) [11] 0.96 | z-score [12, 20] -0.34 and 0.797 and -0.227 | remaining NAD [13] 10 nM | luciferase signal [14] 32 AU | log fold change Tl+ flux [15] 0.0239 | log fold change Tl+ flux [16] -0.0436 | log fold change Tl+ flux [17] -0.0452

NCCc1ccc(O)c(O)c1
0.8%: nuclear beta-catenin stimulation ([1]; stimulation, at 2 µM)
1.44 and 0.87: normalised cell number [11, 19]
1.41 and 1.02: normalised cell number [11, 18]
0.135 and -0.219: z-score [12, 21]
active: viability decrease (inhibition) [7] 79.9%
inactive: nuclear beta-catenin stimulation ([1]; at 10 µM) 1.1% | insulin secretion stimulation [2] -3% | viability decrease [3] 22.9% | tube area decrease [4] 37.7% | GLP1 secretion stimulation [5] -0.9% | inhibition of viability [6] -9.7% | viability decrease (inhibition) [8] 11.6% | inhibition [9] -4.79% | mean signal [10] 263 | red/green cell ratio (normalised) [11] 1.02 and 0.85 | z-score [12, 20] -0.31 and 0.319 | remaining NAD [13] 10 nM | log fold change Tl+ flux [15] 0.0174 | log fold change Tl+ flux [16] 0.0356 | log fold change Tl+ flux [17] 0.0459
44 AU (inactive) and 204 AU (active): luciferase signal [14]

CCc1cc(C(N)=S)ccn1
inactive: nuclear beta-catenin stimulation ([1]; at 10 µM) 0.1% | insulin secretion stimulation [2] 1% | viability decrease [3] -19.3% | tube area decrease [4] 2.7% | GLP1 secretion stimulation [5] -4% | inhibition of viability [6] -7.9% | viability decrease (inhibition) [7] 6.3% | viability decrease (inhibition) [8] -11% | inhibition [9] 11% | mean signal [10] 267 | red/green cell ratio (normalised) [11] 0.96 | z-score [12, 20] 0.0369 and 0.0584 | remaining NAD [13] 10 nM | luciferase signal [14] 40 AU | log fold change Tl+ flux [15] 0.0115 | log fold change Tl+ flux [16] 0.0016 | log fold change Tl+ flux [17] -0.0262
0.97: normalised cell number [11, 19]
0.0377 and 0.257: z-score [12, 21]
0.5%: nuclear beta-catenin stimulation ([1]; stimulation, at 2 µM)
1.01: normalised cell number [11, 18]

OC(Cn1cncn1)(Cn1cncn1)c1ccc(F)cc1F
1.22: normalised cell number [11, 18]
-0.288 and -0.48 and -0.41: z-score [12, 21]
1.57: normalised cell number [11, 19]
1.1%: nuclear beta-catenin stimulation ([1]; stimulation, at 2 µM)
inactive: nuclear beta-catenin stimulation ([1]; at 10 µM) 1.7% | insulin secretion stimulation [2] 4.05% | viability decrease [3] 19.2% | tube area decrease [4] -10% | GLP1 secretion stimulation [5] 1% | inhibition of viability [6] 1.7% | viability decrease (inhibition) [7] 7.1% | viability decrease (inhibition) [8] 2.4% | inhibition [9] 9% | mean signal [10] 277 | red/green cell ratio (normalised) [11] 1.28 | z-score [12, 20] -0.408 and -0.874 and -0.724 | remaining NAD [13] 14 nM | luciferase signal [14] 32 AU | log fold change Tl+ flux [15] 0.0166 | log fold change Tl+ flux [16] -0.0268 | log fold change Tl+ flux [17] -0.000209

CC12CC3CC(C)(C1)CC(N)(C3)C2
1: normalised cell number [11, 19]
0.678 and -0.28: z-score [12, 21]
inactive: nuclear beta-catenin stimulation ([1]; at 10 µM) 2% | insulin secretion stimulation [2] 12% | viability decrease [3] -2.8% | tube area decrease [4] -6.5% | GLP1 secretion stimulation [5] 2.8% | inhibition of viability [6] -5.4% | viability decrease (inhibition) [7] 14.2% | viability decrease (inhibition) [8] 0.65% | inhibition [9] 7.37% | mean signal [10] 254 | red/green cell ratio (normalised) [11] 0.87 | z-score [12, 20] -0.277 and -0.613 | remaining NAD [13] 10 nM | luciferase signal [14] 40 AU | log fold change Tl+ flux [15] 0.0112 | log fold change Tl+ flux [16] 0.0185 | log fold change Tl+ flux [17] 0.0288
1.15: normalised cell number [11, 18]
1%: nuclear beta-catenin stimulation ([1]; stimulation, at 2 µM)

CC(C[N+](C)(C)C)OC(N)=O (stereo unspecified)
1.15: normalised cell number [11, 18]
-1.3%: nuclear beta-catenin stimulation ([1]; stimulation, at 2 µM)
1.11: normalised cell number [11, 19]
0.843 and -0.822 and 0.416: z-score [12, 21]
inactive: nuclear beta-catenin stimulation ([1]; at 10 µM) -0.5% | insulin secretion stimulation [2] 0.3% | viability decrease [3] -5.9% | tube area decrease [4] -10% | GLP1 secretion stimulation [5] 0.5% | inhibition of viability [6] -0.4% | viability decrease (inhibition) [7] -11.8% | viability decrease (inhibition) [8] -7.3% | inhibition [9] -9.2% | mean signal [10] 276 | red/green cell ratio (normalised) [11] 0.97 | z-score [12, 20] -0.399 and 0.646 and 0.598 | remaining NAD [13] 10 nM | luciferase signal [14] 56 AU | log fold change Tl+ flux [15] 0.0115 | log fold change Tl+ flux [16] 0.0306 | log fold change Tl+ flux [17] -0.0155
